From PubChem BioAssay (NCATS)
Several values for one entry are separate records, joined by “and”; a condition that tells them apart may be missing. Identical values can stand only once. Records with an inconclusive call do not appear. Activity calls are given as the source filed them. Unless noted, calls follow the shape of the dose curve; as a rule, active = well fitted curve in either direction with a large enough effect (not every such curve was filed as active); inconclusive = small, poorly fitted or top-dose-only effect, or another doubt; inactive = flat fitted curve, though single readings scatter.

Tests used:
[1] = AP1 Signaling Pathway (AID 357); settings: ME-180 AP-1-bla reporter, EGF-induced, beta-lactamase ratio, 5 h;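 also: ME-180 reporter cells stimulated with EGF at its EC50 level; % is scaled to controls: 0 for no effect and ±100 for the full control effect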
Outline: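 AP-1-bla ME-180 cells, Opti-MEM + 0.5% dialyzed FBS, plated overnight 37 °C. Cpd titration + EC50 EGF, 5 h 37 °C. CCF4 2.5 h RT; ex 405, em 460/530 ratio → %activity, AC50.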

[2] = target: Cytochrome P450 1A2 (Homo sapiens) (UniProt P05177); test: p450-cyp1a2 (AID 410; calls by dose curve; also: potency is read from the fitted curve at half-maximal effect;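 as to activity change, negative = inhibition: -100% = full effect of reference inhibitor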)
Chain of Cytochrome P450 1A2 (Homo sapiens) (P05177 whole entry, looked up): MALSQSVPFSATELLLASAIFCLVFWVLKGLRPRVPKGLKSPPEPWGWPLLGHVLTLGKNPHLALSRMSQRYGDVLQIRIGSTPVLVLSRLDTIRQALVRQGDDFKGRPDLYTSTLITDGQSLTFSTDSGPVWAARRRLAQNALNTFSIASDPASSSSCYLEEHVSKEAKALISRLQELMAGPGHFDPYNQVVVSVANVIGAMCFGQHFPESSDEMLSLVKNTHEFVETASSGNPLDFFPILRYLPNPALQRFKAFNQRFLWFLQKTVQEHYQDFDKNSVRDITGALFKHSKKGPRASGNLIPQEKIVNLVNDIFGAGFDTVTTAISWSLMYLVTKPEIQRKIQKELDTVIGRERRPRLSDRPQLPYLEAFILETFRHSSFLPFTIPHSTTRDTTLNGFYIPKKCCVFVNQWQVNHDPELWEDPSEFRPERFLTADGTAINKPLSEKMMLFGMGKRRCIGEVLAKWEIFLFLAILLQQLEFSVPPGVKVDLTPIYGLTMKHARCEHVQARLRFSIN
Outline: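 Human CYP1A2 (20nM) demethylated Luciferin-ME at its Km (100uM) in 100mM KPO4. After 10 min compound preincubation, NADPH regeneration ran the reaction 60 min at room temperature. Luciferin was read by luminescence, normalized to 57 uM furafylline.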

[3] = NFAT Signaling Pathway (AID 444); settings: Jurkat NFAT-bla M1, carbachol, beta-lactamase ratio, 5 h;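 also: carbachol stimulus at about its EC50 of 1 µM final; % is scaled to controls: 0 for no effect and ±100 for the full control effect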
Outline: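 Jurkat cells with NFAT-driven β-lactamase reporter and co-expressed M1 receptor, stimulated with carbachol (final 1 uM, ~EC50), compound titration, 5 h at 37 °C. CCF4 loaded 1 h at RT; 460/530 nm ratio gave %activity and AC50.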

[4] = Stat Signaling Pathway (AID 446); settings: ME-180 SIE beta-lactamase reporter, IL-6 stimulated, 5 h;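 also: ME-180 cervical cancer cells given 40 pM IL-6 alongside compound; SIE-controlled beta-lactamase reporter measured as 460/530 nm FRET emission ratio; % is scaled to controls: 0 for no effect and ±100 for the full control effect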
Outline: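 ME-180 SIE-bla cells; overnight plating; cpd + IL-6 40 pM, 5 h, 37 C; LiveBLAzer 2.5 h RT; 460/530 nm emission ratio. Normalized to 300 pM IL-6 and 125 nM JAK inhibitor controls.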

[5] = target: Glucocorticoid receptor (Homo sapiens) (UniProt P04150); test: GR-GFP Redistribution (AID 450;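 active = compounds whose dose series gives a full or clear partial fitted curve of increased nuclear translocation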; also: potency is read from the fitted curve at half-maximal effect); settings: U2OS GR-GFP nuclear translocation, laser cytometry, 2 h
Chain of Glucocorticoid receptor (Homo sapiens) (P04150 whole entry, looked up, the tested form may be a part): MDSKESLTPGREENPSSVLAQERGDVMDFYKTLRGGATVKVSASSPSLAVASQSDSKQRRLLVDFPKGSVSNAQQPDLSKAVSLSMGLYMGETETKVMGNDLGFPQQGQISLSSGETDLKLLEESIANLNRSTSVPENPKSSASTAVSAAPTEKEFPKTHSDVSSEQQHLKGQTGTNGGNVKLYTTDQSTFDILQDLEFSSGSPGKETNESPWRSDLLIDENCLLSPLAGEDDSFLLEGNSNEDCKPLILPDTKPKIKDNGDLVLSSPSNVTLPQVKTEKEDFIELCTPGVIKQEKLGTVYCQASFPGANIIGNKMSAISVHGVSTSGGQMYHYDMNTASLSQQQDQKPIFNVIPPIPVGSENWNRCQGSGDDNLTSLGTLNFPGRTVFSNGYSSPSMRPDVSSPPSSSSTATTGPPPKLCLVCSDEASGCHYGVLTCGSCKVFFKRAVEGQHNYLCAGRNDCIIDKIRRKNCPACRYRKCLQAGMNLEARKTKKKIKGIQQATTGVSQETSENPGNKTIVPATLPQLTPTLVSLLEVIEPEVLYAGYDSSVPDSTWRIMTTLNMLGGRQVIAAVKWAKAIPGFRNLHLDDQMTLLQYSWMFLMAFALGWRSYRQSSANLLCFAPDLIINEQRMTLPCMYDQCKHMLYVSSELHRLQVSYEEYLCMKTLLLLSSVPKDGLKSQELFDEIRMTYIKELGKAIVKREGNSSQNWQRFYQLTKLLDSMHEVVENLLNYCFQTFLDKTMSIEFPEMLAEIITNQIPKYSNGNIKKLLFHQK

[6] = target: Glucocorticoid receptor (Homo sapiens) (UniProt P04150); test: GR-EFC Redistribution (AID 451; calls by dose curve; also: potency is read from the fitted curve at half-maximal effect); settings: CHO-K1 GR-EFC translocation, beta-gal luminescence, 2 h
Outline: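 CHO-K1 cells expressing nuclear EA and GR-ED fragments of b-gal; compounds titrated up to 46 uM final, 2 h at 37 C. GR nuclear translocation read as complemented b-gal luminescence after 1 h RT detection.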

[7] = target: Mitogen-activated protein kinase 10 (Mus musculus) (UniProt Q61831); test: JNK3 AlphaScreen Assay (AID 530);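 also: kinase came from lysate of stimulated human HepG2 cells; signal reports phosphorylation of biotinylated GST-cJun 1-79 at Ser73 with 10 µM ATP; % is scaled to controls: 0 for no effect and ±100 for the full control effect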
Outline: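 qHTS format: compounds tested as titrations against IL-1beta/TNF-alpha-activated HepG2 lysate JNK3 with biotin-GST-cJun substrate and 10 uM ATP at room temperature. Loss of anti-phospho-cJun AlphaScreen signal indicates inhibition.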

[8] = target: 3',5'-cyclic-AMP phosphodiesterase 4B (Homo sapiens) (UniProt Q07343); test: qHTS Assay for Inhibitors of PDE-IV (AID 607; active = well fitted activation curve with a large enough effect in the main read-out, with a control signal flat, not every such curve was filed as active; also: % of control where 0% means no effect)
Chain of 3',5'-cyclic-AMP phosphodiesterase 4B (Homo sapiens) (Q07343 whole entry, looked up): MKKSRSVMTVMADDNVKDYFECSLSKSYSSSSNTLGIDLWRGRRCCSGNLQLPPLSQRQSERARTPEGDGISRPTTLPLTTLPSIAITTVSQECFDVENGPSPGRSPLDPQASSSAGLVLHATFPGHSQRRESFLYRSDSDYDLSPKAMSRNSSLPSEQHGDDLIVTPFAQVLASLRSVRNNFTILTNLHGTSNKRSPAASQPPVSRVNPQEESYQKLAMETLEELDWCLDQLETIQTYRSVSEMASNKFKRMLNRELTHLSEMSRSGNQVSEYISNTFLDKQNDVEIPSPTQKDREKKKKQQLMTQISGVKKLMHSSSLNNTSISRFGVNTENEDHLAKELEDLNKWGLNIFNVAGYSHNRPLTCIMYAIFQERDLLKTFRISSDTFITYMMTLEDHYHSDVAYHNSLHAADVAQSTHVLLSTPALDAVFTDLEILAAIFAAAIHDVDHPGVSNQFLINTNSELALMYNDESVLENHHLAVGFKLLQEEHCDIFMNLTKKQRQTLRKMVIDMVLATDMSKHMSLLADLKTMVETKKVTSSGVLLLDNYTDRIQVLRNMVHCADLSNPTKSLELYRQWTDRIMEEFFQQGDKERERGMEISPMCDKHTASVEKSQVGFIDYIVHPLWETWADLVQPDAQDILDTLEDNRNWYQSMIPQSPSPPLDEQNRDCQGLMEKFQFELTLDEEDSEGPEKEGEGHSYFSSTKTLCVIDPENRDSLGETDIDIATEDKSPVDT
Outline: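 ACTOne HEK293 cells carry a modified cAMP-gated CNG channel and express endogenous PDE4; plated 1000 cells/well, compounds up to 22.9 uM final. Membrane-potential dye fluorescence (ex 535/em 590) was read; parental cells received 10 uM forskolin + 100 uM RO 20-1724.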

[9] = qHTS Assay for Lipid Storage Modulators (AID 1519; calls by dose curve); settings: Drosophila S3 cells, BODIPY lipid droplet/cell ratio, laser cytometry, cells loaded with oleic acid; for activity change, negative = inhibition: at 25.7 µM (top of the series)
Outline: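 Cells seeded at 5,000 per well were treated with compounds over a concentration series and loaded with oleic acid (400 uM, as added). Lipid droplet fluorescence (488 nm excitation, 500-530 nm channel) was read by laser-scanning cytometry and normalized to 20 uM Triacsin C.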

[10] = target: Ubiquitin carboxyl-terminal hydrolase 1 (Homo sapiens) (UniProt O94782); test: Inhibitors of USP1/UAF1: Pilot qHTS (AID 504865; active = well fitted curve in the direction sought with a large enough effect; an effect the other way counts as inactive or inconclusive; also: nearly all actives have a fitted effect of over 35% in size; also: potency is read from the fitted curve at half-maximal effect)
Outline: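 1nM USP1/UAF1 + cpd, 15 min RT; start w/ Ub-Rho 150nM final; kinetic FL 480/540 nm, 6 reads q60 s. Buffer 50mM HEPES pH 7.8, 0.5mM EDTA, 1mM TCEP, 0.01% Tween-20, 0.1 mg/ml BSA.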

[11] = target: Pyruvate kinase (Leishmania mexicana) (UniProt Q27686); test: qHTS Validation Assay for Inhibitors of Leishmania Mexicana Pyruvate Kinase (AID 945; active = well fitted curve in the direction sought with a large enough effect; an effect the other way counts as inactive or inconclusive;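 also: 0% = DMSO only neutral control wells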)
Chain of Pyruvate kinase (Leishmania mexicana) (Q27686 2-499 E452W): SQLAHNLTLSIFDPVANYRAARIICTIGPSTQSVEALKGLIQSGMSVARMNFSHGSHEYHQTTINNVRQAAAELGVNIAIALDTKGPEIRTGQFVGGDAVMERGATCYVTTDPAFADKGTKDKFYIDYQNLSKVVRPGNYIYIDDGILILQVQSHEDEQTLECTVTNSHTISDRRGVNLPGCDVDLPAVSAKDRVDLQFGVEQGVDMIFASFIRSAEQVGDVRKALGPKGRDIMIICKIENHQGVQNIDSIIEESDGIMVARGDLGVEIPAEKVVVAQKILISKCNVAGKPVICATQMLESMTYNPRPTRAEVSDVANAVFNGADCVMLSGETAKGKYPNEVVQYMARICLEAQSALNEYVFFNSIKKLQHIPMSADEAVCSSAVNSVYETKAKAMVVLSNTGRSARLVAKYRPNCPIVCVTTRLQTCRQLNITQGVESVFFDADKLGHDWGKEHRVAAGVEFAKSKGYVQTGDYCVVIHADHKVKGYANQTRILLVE
Outline: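 Pyruvate kinase activity of E451W LmPYK (0.2 nM) was followed as ATP output after 1 h at room temperature with 0.5 mM PEP and 0.1 mM ADP, detected by PKLight luminescence.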

[12] = target: Pyruvate kinase PKM (Homo sapiens) (UniProt P14618); test: qHTS Assay for Activators of Human Muscle Pyruvate Kinase (AID 954; active = well fitted curve in the direction sought with a large enough effect, not every such curve was filed as active;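 also: 0% = uninhibited enzyme and -100% = no enzyme or full thiadiazolimine inhibition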)
Chain of Pyruvate kinase PKM (Homo sapiens) (P14618 whole entry, looked up): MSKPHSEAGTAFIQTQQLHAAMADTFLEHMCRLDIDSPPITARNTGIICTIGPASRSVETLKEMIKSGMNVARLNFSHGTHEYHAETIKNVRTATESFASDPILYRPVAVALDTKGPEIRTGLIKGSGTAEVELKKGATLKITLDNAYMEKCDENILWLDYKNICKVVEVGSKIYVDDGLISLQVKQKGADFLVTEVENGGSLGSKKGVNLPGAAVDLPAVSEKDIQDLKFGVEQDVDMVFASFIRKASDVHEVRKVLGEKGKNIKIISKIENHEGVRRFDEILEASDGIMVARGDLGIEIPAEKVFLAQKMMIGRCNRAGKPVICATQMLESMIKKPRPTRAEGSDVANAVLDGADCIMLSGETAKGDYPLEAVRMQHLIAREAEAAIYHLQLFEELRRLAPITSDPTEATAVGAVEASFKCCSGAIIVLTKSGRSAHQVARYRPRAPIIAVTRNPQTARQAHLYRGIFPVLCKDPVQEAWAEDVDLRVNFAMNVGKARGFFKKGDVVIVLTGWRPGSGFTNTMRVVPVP
Outline: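 Luminescence from a luciferase ATP-detection/stop reagent reported PKM2 activity. Reactions contained 0.1 nM purified human enzyme, 0.5 mM PEP, 0.1 mM ADP and 7 mM MgCl2 at pH 7.2, run 1 h at RT.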

[13] = target: Alpha-galactosidase A (Homo sapiens) (UniProt P06280); test: Counterscreen for Glucocerebrosidase Inhibitors: qHTS Assay for Human alpha-Galactosidase at pH 4.5 (AID 992; active = well fitted curve in the direction sought with a large enough effect; an effect the other way counts as inactive or inconclusive; also: 0% is about no effect)
Chain of Alpha-galactosidase A (Homo sapiens) (P06280 whole entry, looked up): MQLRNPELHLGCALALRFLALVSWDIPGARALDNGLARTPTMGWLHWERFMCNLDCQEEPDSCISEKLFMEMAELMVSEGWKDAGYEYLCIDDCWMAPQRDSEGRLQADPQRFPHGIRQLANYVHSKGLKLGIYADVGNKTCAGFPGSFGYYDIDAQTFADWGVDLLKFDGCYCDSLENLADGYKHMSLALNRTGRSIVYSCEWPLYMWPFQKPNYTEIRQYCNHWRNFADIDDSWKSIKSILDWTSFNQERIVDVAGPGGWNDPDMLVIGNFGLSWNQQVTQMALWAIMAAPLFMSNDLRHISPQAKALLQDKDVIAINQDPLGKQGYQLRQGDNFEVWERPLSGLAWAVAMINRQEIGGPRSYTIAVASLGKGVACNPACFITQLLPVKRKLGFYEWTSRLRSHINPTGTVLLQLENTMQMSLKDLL
Outline: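 Enzyme at 2 nM final was combined with compound (0.7 nM to 77 uM) and 80 uM 4-methylumbelliferyl alpha-D-galactopyranoside in 50 mM citric acid, 0.005% Tween-20, pH 4.5. After 20 min at room temperature, fluorescence was read (Ex 365/Em 440 nm); AC50 came from Hill fits.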

[14] = target: alpha-glucosidase (Oryza sativa, rice) (UniProt Q653V4); test: Counterscreen for Glucocerebrosidase Inhibitors: qHTS Assay for Rice alpha-Glucosidase at pH 5.0 (AID 997; active = well fitted curve in the direction sought with a large enough effect; an effect the other way counts as inactive or inconclusive;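 also: 0% = full activity with enzyme and -100% = basal without enzyme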)
Outline: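 Rice alpha-glucosidase (4 nM final) with 400 uM 4-methylumbelliferyl-alpha-D-glucopyranoside in citrate buffer pH 5.0, 20 min at room temperature, stopped at pH 10; fluorescence 365/440 nm, compounds 0.7 nM–77 uM, AC50 from Hill fits.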

[15] = target: ATP-dependent 6-phosphofructokinase (Trypanosoma brucei brucei) (UniProt O15648); test: qHTS Assay to Find Inhibitors of T. brucei phosphofructokinase: hit validation (AID 492961; active = well fitted curve in the direction sought with a large enough effect; an effect the other way counts as inactive or inconclusive)
Chain of ATP-dependent 6-phosphofructokinase (Trypanosoma brucei brucei) (O15648 whole entry, looked up): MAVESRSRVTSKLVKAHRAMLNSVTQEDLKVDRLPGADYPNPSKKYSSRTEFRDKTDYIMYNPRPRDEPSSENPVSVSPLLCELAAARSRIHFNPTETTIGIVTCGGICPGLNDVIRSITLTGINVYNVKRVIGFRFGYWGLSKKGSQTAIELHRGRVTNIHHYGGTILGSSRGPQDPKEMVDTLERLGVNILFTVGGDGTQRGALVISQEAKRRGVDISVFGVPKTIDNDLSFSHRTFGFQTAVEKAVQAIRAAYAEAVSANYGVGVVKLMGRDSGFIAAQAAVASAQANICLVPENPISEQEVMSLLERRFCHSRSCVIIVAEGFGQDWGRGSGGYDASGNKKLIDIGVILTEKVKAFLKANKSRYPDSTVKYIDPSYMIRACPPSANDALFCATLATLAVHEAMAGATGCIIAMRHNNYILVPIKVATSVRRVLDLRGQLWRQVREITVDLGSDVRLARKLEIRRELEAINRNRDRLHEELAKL
Outline: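 Inhibition of parasite PFK is measured as reduced ADP formation, quantified via luciferase after ATP depletion. Assay used 0.1 mM ATP, 0.5 mM F6P, 1.25 nM enzyme, 45 min incubation.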

[16] = target: Luciferin 4-monooxygenase (Photinus pyralis) (UniProt P08659); test: Biochemical firefly luciferase enzyme assay for NPC (AID 624030; active = well fitted curve in the direction sought with a large enough effect; an effect the other way counts as inactive or inconclusive;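 also: purified P. pyralis luciferase at 10 nM with luciferin and ATP substrate; 0% = DMSO and -100% = full luciferase inhibition by PTC124 control; nearly all actives have a fitted effect of over 70% in size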)
Chain of Luciferin 4-monooxygenase (Photinus pyralis) (P08659 whole entry, looked up): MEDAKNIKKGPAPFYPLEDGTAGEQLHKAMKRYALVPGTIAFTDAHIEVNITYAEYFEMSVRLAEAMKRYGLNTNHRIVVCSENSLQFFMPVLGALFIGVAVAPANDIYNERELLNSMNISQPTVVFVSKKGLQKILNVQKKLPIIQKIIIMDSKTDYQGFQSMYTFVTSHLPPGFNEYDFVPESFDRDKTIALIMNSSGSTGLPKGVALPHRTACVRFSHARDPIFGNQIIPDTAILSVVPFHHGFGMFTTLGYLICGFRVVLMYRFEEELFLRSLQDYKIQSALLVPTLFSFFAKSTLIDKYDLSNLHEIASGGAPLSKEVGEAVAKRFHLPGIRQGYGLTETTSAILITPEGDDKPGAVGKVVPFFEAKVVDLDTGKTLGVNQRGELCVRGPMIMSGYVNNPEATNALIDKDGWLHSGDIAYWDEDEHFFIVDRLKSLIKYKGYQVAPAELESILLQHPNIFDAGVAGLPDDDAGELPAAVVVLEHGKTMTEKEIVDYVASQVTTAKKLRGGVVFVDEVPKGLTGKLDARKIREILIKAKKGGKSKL
Outline: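 Purified P. pyralis luciferase at 10 nM in 50 mM Tris Acetate (final), luminescence read within 5 minutes of enzyme addition to compounds. Activity normalised to PTC124 versus DMSO; concentration-response curves classed by r2, magnitude and activity.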

[17] = qHTS profiling for inhibitors of Plasmodium falciparum proliferation (AID 504749; active = well fitted curve in the direction sought with a large enough effect; an effect the other way counts as inactive or inconclusive; also: potency is read from the fitted curve at half-maximal effect;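 as to activity, negative = inhibition: 0% = DMSO vehicle and full inhibition = artemisinin control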; as to all read-outs here: nearly all actives have a fitted effect of over 60% in size); settings: P. falciparum in erythrocytes, SYBR Green DNA, 72 h; for activity, negative = inhibition: at 12.8 µM (top of the series)
Outline: (§1)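 Readout was DNA-dye fluorescence from lysed cultures, ex 485/em 535 nm. Parasitized red cells had grown 72 h with compound; data scaled between 0.29 uM artemisinin and DMSO wells and corrected using vehicle-only plates.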

[18] = test system: AS120; test: as above; settings: P. falciparum in erythrocytes, SYBR Green DNA, 72 h; series mostly up to 28.7 µM
Outline: as §1

[19] = test system: CP250; test: as above; settings: P. falciparum in erythrocytes, SYBR Green DNA, 72 h; series mostly up to 12.8 µM
Outline: as §1

[20] = at 7.69 µM (top of the series) unless noted
[21] = measured here: cell count channel max response
[22] = measured here: lipid channel max response

O=C(O)/C=C\c1ccc(O)c(O)c1
inactive: activity change, negative = inhibition ([1]; at 17.2 µM (top of the series)) -12.5% | activity change, negative = inhibition ([1]; at 38 µM (top of the series)) -5.91% | Potency [2] | activity change, negative = inhibition [3, 20] -7.46% [at 38 µM] | activity, negative = inhibition ([4]; at 17.2 µM (top of the series)) 3.52% | activity, negative = inhibition ([4]; at 38 µM (top of the series)) 10.1% | Potency [5] > 46 µM and > 20.6 µM | Potency [6] > 46 µM and > 20.6 µM | Potency [7] | Potency [8] | activity change, negative = inhibition [9] -3.56% | Potency [10]
-1.26%: max response [9, 21]
-2.45%: max response [9, 22]

CN(C)CC[C@H](c1ccc(Br)cc1)c1ccccn1
inactive: activity change, negative = inhibition ([1]; at 17.2 µM (top of the series)) 0.671% | activity change, negative = inhibition ([1]; at 38 µM (top of the series)) 15.7% and 25.3% | Potency [2] | activity, negative = inhibition ([4]; at 17.2 µM (top of the series)) -5.49% | activity, negative = inhibition ([4]; at 38 µM (top of the series)) -29.8% | Potency [7] | Potency [8] | outcome [11] | outcome [12] | outcome [13] | outcome [14] | activity change, negative = inhibition [9] -2.32% | Potency [10]
-5.95%: max response [9, 22]
-4.35%: max response [9, 21]

C[C@@]12C[C@@H](O)[C@H]3[C@@H](CCC4=CC(=O)CC[C@]43C)[C@H]1CC[C@H]2C(=O)CO
active: Potency [5] 74.2 nM and 8.8 nM | Potency [6] 0.179 µM
-3.56%: max response [9, 21]
-9.53%: max response [9, 22]
inactive: activity change, negative = inhibition ([1]; at 17.2 µM (top of the series)) 4.07% | activity change, negative = inhibition ([1]; at 38 µM (top of the series)) -3.18% | activity change, negative = inhibition ([3]; at 17.2 µM (top of the series)) 0.118% | activity change, negative = inhibition ([3]; at 38 µM (top of the series)) -0.571% | activity, negative = inhibition ([4]; at 17.2 µM (top of the series)) -0.637% | activity, negative = inhibition ([4]; at 38 µM (top of the series)) -1.77% | Potency [8] | activity change, negative = inhibition [9] -3.75% | Potency [10]

NS(=O)(=O)c1cc([C@@]2(O)NC(=O)c3ccccc32)ccc1Cl
inactive: activity change, negative = inhibition [1, 20] -7.43% [at 17.2 µM] | Potency [2] | activity change, negative = inhibition [3, 20] -15.2% [at 17.2 µM] | activity, negative = inhibition [4, 20] 1.16% [at 17.2 µM] | Potency [5] > 20.6 µM | Potency [6] > 20.6 µM | Potency [7] | Potency [8] | activity change, negative = inhibition [9] -1.2% | outcome [15] | Potency [10] | outcome [16] | activity, negative = inhibition ([17]; parasite line A) -2.59% | activity, negative = inhibition ([17]; parasite line B) 2.66% | Potency [18] | Potency [19]
-12.6%: max response [9, 21]
-14.5%: max response [9, 22]

C[C@]12CCC3c4ccc(O)cc4CCC3[C@@H]1CCC2=O (some centres undefined)
-8.59%: max response [9, 22]
-7.49%: max response [9, 21]
inactive: activity change, negative = inhibition ([1]; at 17.2 µM (top of the series)) 0.112% | activity change, negative = inhibition ([1]; at 38 µM (top of the series)) -3.57% | activity change, negative = inhibition ([3]; at 17.2 µM (top of the series)) -16.8% | activity change, negative = inhibition ([3]; at 38 µM (top of the series)) -2.29% | activity, negative = inhibition ([4]; at 17.2 µM (top of the series)) -9.06% | activity, negative = inhibition ([4]; at 38 µM (top of the series)) -20.6% | Potency [7] | Potency [8] | activity change, negative = inhibition [9] -0.972% | Potency [10]

CCN(CC)CCC[C@H](C)Nc1c2ccc(Cl)cc2nc2ccc(OC)cc12
inactive: activity change, negative = inhibition ([1]; at 17.2 µM (top of the series)) 28.6% | activity change, negative = inhibition ([1]; at 38 µM (top of the series)) 21.9% | Potency [7] | Potency [8] | outcome [11] | outcome [12] | outcome [13] | outcome [14] | activity change, negative = inhibition [9] -0.0943% | outcome [15] | outcome [16]
active: Potency [2] 2 µM and 1 µM | Potency [10] 31600 nM | Potency ([17]; parasite line A) 224 nM | Potency ([17]; parasite line B) 282 nM | Potency [18] 794 nM | Potency [19] 447 nM
-13%: max response [9, 22]
-11.8%: max response [9, 21]

CCC[C@H]1C(=O)N2C(N(C)C)=Nc3ccc(C)cc3N2C1=O
-10.8%: max response [9, 21]
-12%: max response [9, 22]
inactive: activity change, negative = inhibition [1, 20] 1.43% [at 17.2 µM] | activity change, negative = inhibition [3, 20] -21% [at 17.2 µM] | activity, negative = inhibition [4, 20] -9.03% [at 17.2 µM] | Potency [5] > 20.6 µM | Potency [6] > 20.6 µM | Potency [7] | Potency [8] | activity change, negative = inhibition [9] -3.21% | outcome [15] | Potency [10] | outcome [16] | activity, negative = inhibition ([17]; parasite line A) 12.2% | activity, negative = inhibition ([17]; parasite line B) -0.686% | Potency [18] | Potency [19]
active: Potency [2] 1.58 µM
